PKA-R1A activ = activators of PKA-R1A complex; PKA-R1A dissociation, Cy5-IP20 fluorescence polarization; scaled: DMSO 0%, 113 µM cGMP 100%; 340,000 compounds, 0.083% hits; activation, % at 11.4 µM; P00514+P68181;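 active = percent activation above the mean of all tested compounds plus 3 SD, cut at about 19% in these data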;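 also: higher means more PKAc released from R1A so a rise in polarization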
VLA-4 inh = inhibition in a human VLA-4 binding assay. VLA-4 expressing cells, ligand binding flow cytometry. P13612. 330,000 compounds, 0.2% hits. AID 2557. inhibition, % (about 7 µM as worked out from the volumes in the protocol)
PKA-R2B act = activators of human PKA-R2B complex. P22694+P31323. PKA-R2B holoenzyme dissociation, Cy5-IP20 fluorescence polarization; R2B truncated from residue 108, S112A mutant; 0% DMSO only, 100% 113 µM cGMP. activation, % at 11.4 µM. 340,000 compounds, 0.079% hits;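 active = activation above a cutoff set at the mean over all compounds plus 3 SD, cut at about 18% in these data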;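 also: higher means more holoenzyme dissociation and a rise in polarization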
NRP1-CendR mod = modulators of CendR peptide binding to human neuropilin-1; O14786; FAM-RPARPAR peptide binding to NRP-1, fluorescence polarization; 360,000 compounds, 0.85% hits; AID 602438; inhibition, % at 25 µM;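 active = inhibition or corrected inhibition above about 18%, plus a signal ratio from 0.5 to 1.5, limit read from the data, passing the limit was not always enough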
ATG4B inh = inhibitors of human ATG4B cysteine protease. ATG4B cleavage of LC3-PLA2, NBD-HPC fluorescence, 1 h. inhibition, % at 8.33 µM. Q9Y4P1. 340,000 compounds, 0.51% hits; in the data active = inhibition above about 40%
VLA-4 allo CP = confirmation of allosteric modulators of human VLA-4 integrin; U937 cells, HUTS-21 LIBS mAb binding, flow cytometry; LDV ligand present at threefold Kd; 1,300 compounds, 2% hits; AID 2813; inhibition, % at 6.7 µM; shares compounds with VLA-4 inh; in the data active = inhibition above about 40%;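 also: 0% = ligand without compound and 100% = no ligand background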
ATG4B confirm = ATG4B (human) inhibition, single-dose confirmed; shares compounds with ATG4B inh; ATG4B protease fluorescent substrate cleavage assay; inhibition, % at 8.33 µM; 320 compounds, 92% hits; AID 504757; in the data active = inhibition above about 39%
PLA2 ctr = counter-screen for ATG4B inhibitors: human phospholipase A2; shares compounds with ATG4B inh; purified PLA2, NBD-C6-HPC fluorescence, 45 min; inhibition, % at 8.33 µM; 1,600 compounds, 66% hits; AID 588402
R1A FP artifact = fluorescence polarization artifact in PKA-R1A activator counter-screen; activation, % at 11.4 µM; AID 504799; shares compounds with PKA-R1A activ; Cy5-IP20 peptide alone, fluorescence polarization artifact counterscreen; 280 compounds, 7% hits;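 active = mean activation over triplicate runs exceeds the adjusted cutoff derived for the parent primary screen, cut at about 19% in these data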;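 also: no PKA protein present so any polarization rise reflects compound interference; 0% = tracer peptide mix alone and 100% = mix with added PKA catalytic subunit; higher means stronger polarization artifact and likely false positive in parent screen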
PKA-R1A confirm = confirmation of PKA-R1A complex activators. shares compounds with PKA-R1A activ. Cy5-IP20 fluorescence polarization, PKA-R1A holoenzyme dissociation. activation, % at 11.4 µM. 280 compounds, 9% hits. AID 504800;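 active = mean activation over replicate wells exceeds the adjusted hit threshold taken from the earlier primary screen, cut at about 20% in these data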;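 also: 0% = holoenzyme mix with DMSO only and 100% = cGMP-activated control wells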
The depositor's hits bear a star; . = not tested or not shown. Shown are actives, neighbours in structure and some others; about 1.6% of the full set was active somewhere. Rule as the data show it, unless noted: active = inhibition above about 50%; inactive = the rest.

SMILES	PKA-R1A activ	VLA-4 inh	PKA-R2B act	NRP1-CendR mod	ATG4B inh	VLA-4 allo CP	others
Cc1ccc(S(=O)(=O)NNC(=O)CCC(=O)Nc2ccc(C)cc2C)cc1	1	47	2	-2	-1	-12
CC(C)(C)n1nnnc1C(c1cccnc1)N1CCN(c2cccc(C(F)(F)F)c2)CC1 (stereo not drawn)	3	3	-5	-11	-1	.
Cc1ccc(Cc2c(-c3ccccc3)nc3c(Cl)cc(C(F)(F)F)cn23)cc1	.	.	.	-6	.	.
c1ccc(-c2sc3ccccc3c2-c2ccc(OCCN3CCCC3)cc2)cc1	-2	46	-2	2	4	24
CN(CCC1CCOCC1)C(=O)C1CCC(=O)N(CCc2cccc(F)c2)C1 (stereo not drawn)	-13	0	11	2	9	.
Cc1cc(C)nc(NS(=O)(=O)c2ccc(Br)cc2)n1	-3	14	-9	-5	-14	-5
CCC(=O)N[C@H]1CC[C@@H](CCn2cc(C3CC3)nn2)O[C@@H]1CO	.	.	.	5	.	.
CN(C)C(=O)c1ccc(N=Nc2c(O)c3ccccc3[nH]c2=O)cc1	-5	.	-2	-2	-2	.
COc1ccc(C)cc1NC(=O)NCc1ccc(F)cc1	-5	40	-3	11	16	-2
O=C(O)c1cc(Cl)c(Cl)cc1C(=O)N(Cc1ccccc1)Cc1ccccc1	-2	-16	-9	14	43*	.	PLA2 ctr=52*
CCOC(=O)CSc1nc(C(C)C)nc2sc(C)c(C)c12	5	-4	-1	11	62*	.	PLA2 ctr=59*
Cc1ccc(NC(=O)C(C)N2C(=O)C3CC=C(Cl)CC3C2=O)cc1 (stereo not drawn)	2	-8	-2	13	-5	.
Cc1ccc(C)c(N/C(N)=N/c2nc(C)cc(C)n2)c1	1	54*	-7	2	8	3
Cc1cc(Nc2ccccc2)nc2cc(O)ccc12	-6	56*	2	1	-9	-11
CCOc1cccc(N2C(=O)CC(N(CCc3ccc(OC)c(OC)c3)C(=O)CC)C2=O)c1 (stereo not drawn)	-4	7	-10	10	2	-8
CCN(CC)C(=O)c1cc(-c2ccc3c(c2)OCO3)on1	-3	55*	-11	7	2	-6
COc1ccc(C2CC(=O)Nc3cc(OC)c(OC)cc32)cc1Br (stereo not drawn)	-3	8	5	-2	1	6
COc1ccc(S(=O)(=O)Nc2c(F)cccc2F)cc1	-5	23	-9	9	20	1
COc1ccccc1CNC(=O)C(C)NS(=O)(=O)c1ccccc1 (stereo not drawn)	19*	7	5	4	-3	-7	R1A FP artifact=1;PKA-R1A confirm=0
C/C(=N\NC(=O)Cc1c(C)[nH][nH]c1=O)c1ccc2ccccc2c1	.	61*	.	.	.	-16
COc1ccc2sc(-c3ccccc3OC)c(-c3ccc(OCCN(C)C)cc3)c2c1	-6	.	-4	4	2	-4
C=CCn1c(SCc2nc3sc(C(=O)O)c(C)c3c(=O)[nH]2)nnc1-c1ccccc1	-3	1	-9	-8	1	.
COc1ccnc(Oc2ccccc2)c1C(=O)N/C=N/OCc1ccccc1	-8	-4	-7	-2	2	.
Cc1ccccc1C(=O)Nc1sc2c(c1C(=O)O)CCC2	-6	4	8	0	52*	.	PLA2 ctr=49
CC1(c2nc3ccccc3[nH]2)CCCC2=Nc3ccccc3CN21 (stereo not drawn)	.	.	.	-12	.	.
SMILES	PKA-R1A activ	VLA-4 inh	PKA-R2B act	NRP1-CendR mod	ATG4B inh	VLA-4 allo CP	others
Cc1cccc(N2CCN(S(=O)(=O)c3ccc4c(c3)CCN4C(=O)CCC(=O)O)CC2)c1C	-3	7	10	-11	41*	.	PLA2 ctr=30
CC(C)(O)c1ccccc1CC[C@@H](SCC1(CC(=O)O)CC1)c1cccc(/C=C/c2ccc3ccc(Cl)cc3n2)c1	2	41	-1	-13	92*	.	PLA2 ctr=92*
O=C(CSc1nnc(CNC(=O)C23CC4CC(CC(C4)C2)C3)n1-c1ccc(F)cc1)Nc1ccccc1	-2	-14	3	-6	-16	.
NS(=O)(=O)c1cccc(NC(=O)Nc2ccccc2)c1	6	-7	7	11	-3	11
O=C(c1ccc(Cl)cc1)C1C2C(=O)N(c3ccccc3)C(=O)C2C2CCCN21 (stereo not drawn)	4	.	-4	-12	-14	.
Cc1cccc(-c2nnc(SCC(=O)Nc3ncccn3)n2C)c1	2	-3	-7	-9	7	.
S=C(NCCC(c1ccccc1)c1ccccc1)Nc1cccc(Cl)c1	-6	93*	9	8	46*	-6	PLA2 ctr=70*
Cc1ccc(S(=O)(=O)N2C[C@@H](C)[C@]3(C2)[C@H](O)[C@H](OC(=O)Nc2cccs2)C[C@H]2C(=O)N(c4ccccc4)C(=O)[C@H]23)cc1	-2	.	0	2	.	.
O=C(NCC1CCCO1)c1nn2c(C(F)(F)F)cc(-c3ccco3)nc2c1Cl (stereo not drawn)	-1	21	-4	1	9	.
COc1cc(/C=C/CN2CCC(Oc3ccc(C(=O)N4CCCC4)cc3)CC2)ccc1O	-6	.	-19	2	40*	.	PLA2 ctr=50
Cc1nc2cc(-c3ccc(Cl)cc3)nn2c(C)c1CCC(=O)NCc1ccco1	25*	52*	10	-7	-5	18	R1A FP artifact=1;PKA-R1A confirm=-2
CC1CCC(NC(=O)c2cccn2C)CC1 (stereo not drawn)	4	.	-2	5	11	.
Cc1nc(NC(=O)c2ccc(-c3cc4ccccc4oc3=O)cc2)ccc1Br	-2	43	3	1	8	6
COc1cnc(NS(=O)(=O)c2ccc(N)cc2)nc1	-3	59*	-5	4	3	1
O=C(O)c1cccc(NS(=O)(=O)c2cccc3cccnc23)c1	11	50*	1	3	-8	18
NC(=O)c1ccccc1NS(=O)(=O)c1ccc(F)cc1	1	5	0	-11	-1	0
CCCN(CC(=O)Nc1ccccc1OC)C(=O)Cn1c(=O)oc2ccccc21	8	.	-3	-12	7	3
